Test systems include NCI-H23 lung; NCI-H226 lung; NCI-H322M lung; HOP-62 NSCLC; NCI-H460 lung; HOP-92 NSCLC; NCI-H522 lung; A549/ATCC NSCLC; 786-0 renal; COLO 205 colon; DU-145 prostate; K-562 leukemia; MALME-3M melanoma; MDA-MB-231 breast; RXF 393 renal; SF-268 CNS; SF-295 CNS; SF-539 CNS; UACC-257 melanoma; M14 melanoma.
Common to all, as to experiment: NCI-60 one-dose screen, 48 h (100 = growth as untreated, 0 = no growth, -100 = all killed)
Common to all, as to conditions: 10 µM unless noted

About 83,000 compounds went through this panel and 20% of them were active in at least one assay; those are over-represented in the sample as a whole.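 Plates (96-well) were seeded with cells, treated with compound at one concentration, and incubated for 48 hours before percent growth was determined.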 Unmarked numbers belong to inactive results. Active and inactive are the calls of the source. The calls were made as follows: active = growth percent below 10; inactive = the rest.

As to `O=C1c2ccccc2NC(n2sc3ccccc3c2=O)N1c1ccccc1` (stereo not given), the growth with NCI-H23 lung was 99%; in the assay with NCI-H226 lung, 93.3%; in the assay with NCI-H322M lung, 91.9%; with HOP-62 NSCLC, 92.3%; in the assay on NCI-H460 lung, 107%; in the assay on HOP-92 NSCLC, 95.2%. The growth with NCI-H522 lung is 76.8%; with A549/ATCC NSCLC, 101%; with 786-0 renal it was 92%; with COLO 205 colon, 115%; in the assay on DU-145 prostate it was 107%; with K-562 leukemia it was 95.5%. Besides, the growth was 106% in the assay on MALME-3M melanoma; 90.6% with MDA-MB-231 breast; 110% with RXF 393 renal; 91.7% in the assay with SF-268 CNS; 99.6% in the assay with SF-295 CNS; 94.7% in the assay on SF-539 CNS. The growth in the assay on UACC-257 melanoma was 120%; in the assay with M14 melanoma it was 102%.
In the case of `CCOC(=O)/C(C#N)=C\Nc1ccc2ncnc(Nc3ccc(Cl)cc3Cl)c2c1`, the growth is 99.5% with NCI-H23 lung; 99.8% in the assay with NCI-H226 lung; 75.6% in the assay with NCI-H322M lung; 101% with HOP-62 NSCLC; 84.8% in the assay with NCI-H460 lung; 56.5% with HOP-92 NSCLC. Also, the growth was 95.8% with NCI-H522 lung; 72.1% in the assay with A549/ATCC NSCLC; 82.6% in the assay on 786-0 renal; 108% with COLO 205 colon; 55.9% in the assay with DU-145 prostate; 59.7% in the assay on K-562 leukemia. The growth in the assay on MALME-3M melanoma is 140%; in the assay with MDA-MB-231 breast it was 85.2%; in the assay with RXF 393 renal, 77%; in the assay on SF-268 CNS it was 73%; with SF-295 CNS it was 82.2%; with SF-539 CNS it was 92.7%. Besides, the figures for the growth with UACC-257 melanoma and in the assay on M14 melanoma were 97.2% and 106%, respectively.
As to `CCN1C(=O)N(CC)C2Nn3c(s/c(=C4\C(=O)Nc5ccccc54)c3=O)=NC21` (stereo not given), the growth in the assay with NCI-H23 lung was 48.6%; with NCI-H226 lung it was 79.3%; with NCI-H322M lung it was 71.5%; with HOP-62 NSCLC it was 68.4%; with NCI-H460 lung, 23.7%; with HOP-92 NSCLC, 69.7%. Also, the growth in the assay on NCI-H522 lung was 15.4%; with A549/ATCC NSCLC it was 55.1%; in the assay on 786-0 renal it was 32%; in the assay on COLO 205 colon, 19.5%; in the assay on DU-145 prostate, 10.2%; in the assay with K-562 leukemia, 20.2%. Besides, the growth with MALME-3M melanoma is 56.5%; in the assay on MDA-MB-231 breast, 48.3%; in the assay on RXF 393 renal it was -1.37% (active); in the assay with SF-268 CNS, 64.9%; with SF-295 CNS, 56.6%; with SF-539 CNS it was 10.9%. Also, the growth is 67.4% with UACC-257 melanoma and 14.9% in the assay with M14 melanoma.
As for `CCOC(=O)c1nc(Nc2ccc(C(C)=O)cc2)sc1C`, the growth was 94.1% in the assay with NCI-H23 lung; 98.8% in the assay on NCI-H226 lung; 96.2% with NCI-H322M lung; 105% in the assay on HOP-62 NSCLC; 105% with NCI-H460 lung; 108% in the assay on HOP-92 NSCLC. Further, the growth in the assay on NCI-H522 lung was 87.2%; in the assay on A549/ATCC NSCLC it was 94.3%; in the assay with 786-0 renal, 96.5%; in the assay with COLO 205 colon it was 106%; in the assay with DU-145 prostate it was 107%; in the assay on K-562 leukemia it was 99.1%. Also, the growth with MALME-3M melanoma was 106%; in the assay on MDA-MB-231 breast it was 104%; in the assay with RXF 393 renal it was 109%; in the assay with SF-268 CNS it was 102%; in the assay on SF-295 CNS, 92%; in the assay with SF-539 CNS, 97.2%. For the same molecule, the growth with UACC-257 melanoma is 102%; in the assay with M14 melanoma it was 104%.
Regarding `CCOC(=O)c1[nH]c(C)c(C(=O)OCc2ccccc2C#N)c1C`, the growth is 69% in the assay with NCI-H23 lung; 100% with NCI-H226 lung; 88.4% with NCI-H322M lung; 68.7% with HOP-62 NSCLC; 83.4% with NCI-H460 lung; 47.4% in the assay on HOP-92 NSCLC. Besides, the growth with NCI-H522 lung is 51.8%; in the assay on A549/ATCC NSCLC, 83.6%; in the assay on 786-0 renal, 61.2%; with COLO 205 colon, 89.8%; in the assay with DU-145 prostate, 87.2%; with K-562 leukemia it was 25.6%. Moreover, the growth in the assay on MALME-3M melanoma was 66.5%; in the assay with MDA-MB-231 breast it was 73.9%; with RXF 393 renal, 58.3%; in the assay with SF-268 CNS it was 72.9%; in the assay with SF-295 CNS it was 75.2%; with SF-539 CNS, 16.2%. In addition, the growth is 114% in the assay on UACC-257 melanoma and 58.9% in the assay with M14 melanoma.
`O=C(N/N=C/c1c(Cl)cccc1Cl)c1ccc(C(F)(F)F)nc1Nc1cccc(C(F)(F)F)c1`: the growth is -10.6% (active) with NCI-H23 lung; 14.2% in the assay on NCI-H226 lung; 1.62% (active) in the assay with NCI-H322M lung; 28.2% in the assay on HOP-62 NSCLC; 7.11% (active) with NCI-H460 lung; 7.35% (active) in the assay on HOP-92 NSCLC. Also, the growth in the assay with NCI-H522 lung was -3.43% (active); in the assay on A549/ATCC NSCLC, 18.6%; in the assay on 786-0 renal it was 8.61% (active); with COLO 205 colon it was -15.4% (active); in the assay with DU-145 prostate, 11.4%; in the assay with K-562 leukemia, -7.07% (active). For the same molecule, the growth in the assay with MALME-3M melanoma was 5.8% (active); in the assay with MDA-MB-231 breast, 11.3%; with RXF 393 renal it was 40.8%; with SF-268 CNS, -2.71% (active); in the assay on SF-295 CNS, 13.7%; in the assay with SF-539 CNS it was 1.63% (active). Moreover, the growth in the assay with UACC-257 melanoma was 7.6% (active); with M14 melanoma, 23.6%.
On to `CCN(CC)Cc1cc(Nc2c3ccc(Cl)cc3nc3ccc(OC)cc23)ccc1O`, for which the growth with NCI-H23 lung was 65.7%; with NCI-H226 lung it was 86%; in the assay with NCI-H322M lung, 62.5%; in the assay on HOP-62 NSCLC, 80.5%; with NCI-H460 lung, 34.9%; in the assay with HOP-92 NSCLC it was 60.5%. Further, the growth is 39% in the assay on NCI-H522 lung; 52.4% in the assay with A549/ATCC NSCLC; 47.3% in the assay with 786-0 renal; 5.97% (active) with COLO 205 colon; 62.6% with DU-145 prostate; 3.14% (active) in the assay with K-562 leukemia. The growth is 112% in the assay with MALME-3M melanoma; 45.7% with MDA-MB-231 breast; -12.6% (active) in the assay with RXF 393 renal; 43.9% with SF-268 CNS; 72.5% with SF-295 CNS; 58.7% in the assay on SF-539 CNS. Further, the growth in the assay with UACC-257 melanoma is -39.4% (active); with M14 melanoma, -67.5% (active).
For the molecule `Nc1nc(Cl)cc(=O)n1Cc1ccccc1`, the growth in the assay on NCI-H23 lung is 88.1%; in the assay on NCI-H226 lung, 87.6%; in the assay with NCI-H322M lung, 89.6%; in the assay with HOP-62 NSCLC, 97.8%; in the assay on NCI-H460 lung, 105%; in the assay on HOP-92 NSCLC it was 88.3%. The growth was 86.7% with NCI-H522 lung; 94.6% in the assay on A549/ATCC NSCLC; 101% in the assay with 786-0 renal; 114% with COLO 205 colon; 98.9% in the assay on DU-145 prostate; 106% in the assay with K-562 leukemia. Further, the growth in the assay with MALME-3M melanoma is 93.2%; with MDA-MB-231 breast, 92%; with RXF 393 renal, 101%; with SF-268 CNS, 103%; in the assay with SF-295 CNS it was 95.5%; in the assay on SF-539 CNS it was 96.2%. Besides, the growth is 93.1% with UACC-257 melanoma and 93.3% in the assay on M14 melanoma.

The values above are taken from PubChem BioAssay (NCI).
